From PubChem BioAssay (NCATS)
Results filed as inconclusive are left out. A call without a number means that no potency is given here. The source made the active and inactive calls. Calls follow the shape of the dose curve; as a rule, active = well fitted inhibition curve with a large enough effect; inconclusive = small, poorly fitted or top-dose-only effect; inactive = no such curve, though single readings can be large or run the other way.

Test: Counterscreen qHTS for small molecule stabilizers of the endoplasmic reticulum resident proteome: GLuc-NoTag assay (AID 1508627)
Settings: Gaussia luciferase NoTag secretion counterscreen, luminescence, thapsigargin 100 nM for final 4 h; series mostly up to 76.4 µM
From the text: Assay Provider: Brandon K. Harvey Ph.D.
National Institute on Drug Abuse, National Institutes of Health, Baltimore, MD
Endoplasmic reticulum (ER) dysregulation is associated with human pathologies including neurodegenerative, cardiovascular, muscular, and diabetic conditions. Maintenance of ER calcium is critical for functions of the ER and its depletion can lead to loss of ER resident proteins, in a process termed exodosis. Therapeutic compounds capable of attenuating the redistribution of ER proteins under pathological conditions may slow or stop disease progression. To identify such compounds, we performed a quantitative high-throughput screen (qHTS) using the SERCaMP assay, which monitors secretion of ER resident proteins triggered by calcium depletion.
SERCaMP was initially developed as a reporter of ER calcium homeostasis using a Gaussia luciferase with a modified signal peptide and carboxy-terminus (GLuc-SERCaMP), modifications that confer secretion of the reporter in response to ER calcium depletion (Henderson et al., 2014). The assay was used to screen 9,501 compounds, including a collection of drugs approved by the FDA (US), EMA (EU), NHI (Japan), and HC (Canada) regulatory agencies (Huang et al., 2011). Since the SERCaMP reporter reflects the exodosis phenomenon (Trychta et al., 2018a), compounds identified in the screen have the potential to prevent exodosis by different mechanisms such as stabilizing ER calcium or augmenting ERS retrieval.
1. Henderson, M.J., Wires, E.S., Trychta, K.A., Richie, C.T., and Harvey, B.K. (2014). SERCaMP: a carboxy-terminal protein modification that enables monitoring of ER calcium homeostasis. Mol Biol Cell 25, 2828-2839.
2. Huang, R., Southall, N., Wang, Y., Yasgar, A., Shinn, P., Jadhav, A., Nguyen, D.T., and Austin, C.P. (2011). The NCGC pharmaceutical collection: a comprehensive resource of clinically approved drugs enabling repurposing and chemical genomics. Sci Transl Med 3, 80ps16.
3. Trychta, K.A., Back, S., Henderson, M.J., and Harvey, B.K. (2018a). KDEL Receptors Are Differentially Regulated to Maintain the ER Proteome under Calcium Deficiency. Cell Rep 25, 1829-1840 e1826.
SEQUENCE No. (1, 2, 3, etc.); […] (e.g., Cells, Incubation, Reagent, etc.); VALUE and DESCRIPTION.
1; Reagent; 5 uL; 1000 SH-SY5Y cells per wells
3; Compound; 23 nL; Control inhibitor / compound library
5; Reagent; 100 nM; Thapsigargin
7; Reagent; 1 uL; 0.5x coelenterazine
8; Detection; Luminescence; ViewLux imaging system
NOTES (numbers refer to sequence above)
1; SH-SY5Y human neuroblastoma cells stably expressing the constitutively secreted GLuc (SH-SY5Y-GLuc-NoTag) cells were seeded in 1,536 well white tissue culture treated plates (Corning, Cat# 7464) in DMEM-high glucose-sodium pyruvate (ThermoFisher Scientific, Cat #10569) supplemented with 10% bovine growth serum (Hyclone), 10 U/ml penicillin (Gibco), 10 ug/ml streptomycin (Gibco), and 20 mM HEPES.
2; Assay plates were incubated for 5 hour at 37C in a humidified incubator containing 5% CO2.
4; Cells were then incubated for 19 hours at 37C, 5% CO2.
5; Thapsigargin was added at 100 nM to deplete ER calcium stores.
6; Cells were incubated for 4 hour (37 °C, 5% CO2)
7; Gaussia luciferase in the medium was measured by adding 1 ul of 0.5x coelenterazine (final concentration 0.07x) prepared in Gaussia Luciferase Glow Assay Buffer (Pierce), without addition of the Cell Lysis Buffer Reagent.
8; Luminescence was measured using a ViewLux CCD imaging system (Perkin Elmer) equipped with clear filters. […] The same controls were also used for the calculation of the Z' factor, a measure of assay quality control, as previously described (Zhang et al., 1999). For the initial validation of activity in the SERCaMP assays, hits from the primary screen were assayed again at 11-concentrations (1.3 nM - 76.6 uM). SH-SY5Y-GLuc-SERCaMP cells were assayed for ER Ca2+ depletion as outlined above.
1. Zhang, J.H., Chung, T.D., and Oldenburg, K.R. (1999). […]
Potency is read from the fitted curve at half-maximal effect.

SMILES | Potency
Oc1ccc2c3c1O[C@H]1[C@@H](O)C=C[C@H]4[C@@H](C2)NCC[C@@]341 | inactive
Clc1ccc(C(c2ccc(Cl)cc2)n2cc[n+](CC(OCc3ccc(Cl)cc3Cl)c3ccc(Cl)cc3Cl)c2)cc1 (stereo not given) | inactive
CN1CCN(c2ccc([N+](=O)[O-])c3no[n+]([O-])c23)CC1 | inactive
C/C=C(/C)C(=O)O[C@H]1C(C)=C2[C@H]([C@@H]1OC(=O)CCCCCCC)[C@@](C)(OC(C)=O)C[C@H](OC(=O)CCC)[C@@]1(O)[C@H]2OC(=O)[C@@]1(C)O | inactive
NCc1cc(=O)[nH]o1 | inactive
Nc1c(Cl)c(Cl)c(Cl)c(Cl)c1Cl | inactive
c1ccc2c(CN3CCNCC3)cccc2c1 | inactive
NC1CCc2cc(O)c(O)cc2C1 (stereo not given) | inactive
CNCCc1ccc(O)c(O)c1 | 11.2 µM (active)
Nc1ccc(Cl)cc1N | inactive
O=[N+]([O-])c1c2ccccc2cc2ccccc12 | inactive
C[C@H]1CCCC=CC2C[C@H](O)C[C@@H]2[C@H](O)C=CC(=O)O1 (stereo not given in full) | inactive
Nc1ccc(N=Nc2ccccc2)cc1 | inactive
C=CCN1CC[C@]23CCCCC2[C@H]1Cc1ccc(O)cc13 (stereo not given in full) | inactive
CC=C(C)C(=O)O[C@H]1C(C)=C2[C@@H]3OC(=O)[C@@](C)(O)[C@@]3(O)[C@@H](OC(=O)CCC)C[C@](C)(OC(C)=O)[C@@H]2[C@@H]1OC(=O)CCCCCCC | inactive
